The target of test [1] is T1, Ephrin type-B receptor 2 (Homo sapiens) (UniProt P29323).
T1 sequence (whole entry): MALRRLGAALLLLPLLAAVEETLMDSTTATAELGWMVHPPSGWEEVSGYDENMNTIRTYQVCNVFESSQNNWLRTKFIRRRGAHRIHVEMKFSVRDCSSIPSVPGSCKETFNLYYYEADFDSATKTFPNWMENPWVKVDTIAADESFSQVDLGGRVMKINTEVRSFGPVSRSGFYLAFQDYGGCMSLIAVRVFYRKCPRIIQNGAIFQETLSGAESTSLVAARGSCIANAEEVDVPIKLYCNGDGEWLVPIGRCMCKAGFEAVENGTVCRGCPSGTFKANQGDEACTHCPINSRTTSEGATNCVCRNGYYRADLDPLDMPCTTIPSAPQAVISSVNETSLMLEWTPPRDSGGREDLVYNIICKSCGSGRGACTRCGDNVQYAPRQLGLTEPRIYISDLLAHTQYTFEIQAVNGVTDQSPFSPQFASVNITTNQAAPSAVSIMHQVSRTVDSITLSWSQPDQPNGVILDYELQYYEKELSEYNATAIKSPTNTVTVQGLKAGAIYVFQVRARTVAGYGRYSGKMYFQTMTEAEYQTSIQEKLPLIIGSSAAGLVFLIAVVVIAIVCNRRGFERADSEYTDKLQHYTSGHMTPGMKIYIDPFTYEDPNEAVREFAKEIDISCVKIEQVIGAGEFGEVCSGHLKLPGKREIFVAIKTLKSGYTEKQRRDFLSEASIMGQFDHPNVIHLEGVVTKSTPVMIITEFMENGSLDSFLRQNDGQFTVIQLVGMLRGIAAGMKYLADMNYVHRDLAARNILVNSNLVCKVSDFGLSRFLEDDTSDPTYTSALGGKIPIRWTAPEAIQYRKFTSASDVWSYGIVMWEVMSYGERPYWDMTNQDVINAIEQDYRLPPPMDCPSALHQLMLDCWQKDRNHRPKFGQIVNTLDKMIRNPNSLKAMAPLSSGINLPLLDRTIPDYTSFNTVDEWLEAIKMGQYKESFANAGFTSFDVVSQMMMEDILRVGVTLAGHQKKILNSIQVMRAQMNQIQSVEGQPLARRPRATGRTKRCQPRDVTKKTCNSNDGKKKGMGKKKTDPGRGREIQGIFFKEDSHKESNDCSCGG
Particulars: at 1 µM.

Test [2] concerns the target T2, Ephrin type-B receptor 3 (Homo sapiens) (UniProt P54753).
T2 sequence (whole entry): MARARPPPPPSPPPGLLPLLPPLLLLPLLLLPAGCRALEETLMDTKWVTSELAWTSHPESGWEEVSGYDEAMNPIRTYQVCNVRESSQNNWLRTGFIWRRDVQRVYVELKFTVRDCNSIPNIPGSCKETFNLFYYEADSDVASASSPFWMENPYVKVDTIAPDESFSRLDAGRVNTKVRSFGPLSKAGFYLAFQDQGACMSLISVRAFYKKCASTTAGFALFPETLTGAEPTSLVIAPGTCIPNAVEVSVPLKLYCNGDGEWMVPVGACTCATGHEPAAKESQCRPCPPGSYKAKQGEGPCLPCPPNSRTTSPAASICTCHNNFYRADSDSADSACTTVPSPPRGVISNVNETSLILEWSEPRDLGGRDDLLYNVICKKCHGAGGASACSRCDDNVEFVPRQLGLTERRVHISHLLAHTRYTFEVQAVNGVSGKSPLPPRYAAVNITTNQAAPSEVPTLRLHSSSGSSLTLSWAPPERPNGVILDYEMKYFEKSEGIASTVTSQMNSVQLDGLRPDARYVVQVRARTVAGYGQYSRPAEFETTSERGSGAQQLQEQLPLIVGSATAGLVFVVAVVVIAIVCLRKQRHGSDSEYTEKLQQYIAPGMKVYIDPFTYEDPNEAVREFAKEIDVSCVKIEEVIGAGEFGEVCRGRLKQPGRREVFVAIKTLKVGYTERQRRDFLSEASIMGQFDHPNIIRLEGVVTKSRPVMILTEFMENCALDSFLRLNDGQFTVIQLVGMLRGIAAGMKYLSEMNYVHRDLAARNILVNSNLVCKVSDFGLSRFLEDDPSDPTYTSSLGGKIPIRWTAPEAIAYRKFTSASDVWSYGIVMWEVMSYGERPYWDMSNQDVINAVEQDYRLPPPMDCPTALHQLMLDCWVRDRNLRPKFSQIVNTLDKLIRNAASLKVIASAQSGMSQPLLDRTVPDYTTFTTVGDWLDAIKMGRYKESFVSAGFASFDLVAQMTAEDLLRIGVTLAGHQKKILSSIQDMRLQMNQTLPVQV
Particulars: at 0.1 µM.

The target of test [3] is T2, Ephrin type-B receptor 3 (Homo sapiens). As to conditions: at 1 µM.
The target of test [4] is T3, Ephrin type-B receptor 4 (Homo sapiens) (UniProt P54760).
T3 sequence (whole entry): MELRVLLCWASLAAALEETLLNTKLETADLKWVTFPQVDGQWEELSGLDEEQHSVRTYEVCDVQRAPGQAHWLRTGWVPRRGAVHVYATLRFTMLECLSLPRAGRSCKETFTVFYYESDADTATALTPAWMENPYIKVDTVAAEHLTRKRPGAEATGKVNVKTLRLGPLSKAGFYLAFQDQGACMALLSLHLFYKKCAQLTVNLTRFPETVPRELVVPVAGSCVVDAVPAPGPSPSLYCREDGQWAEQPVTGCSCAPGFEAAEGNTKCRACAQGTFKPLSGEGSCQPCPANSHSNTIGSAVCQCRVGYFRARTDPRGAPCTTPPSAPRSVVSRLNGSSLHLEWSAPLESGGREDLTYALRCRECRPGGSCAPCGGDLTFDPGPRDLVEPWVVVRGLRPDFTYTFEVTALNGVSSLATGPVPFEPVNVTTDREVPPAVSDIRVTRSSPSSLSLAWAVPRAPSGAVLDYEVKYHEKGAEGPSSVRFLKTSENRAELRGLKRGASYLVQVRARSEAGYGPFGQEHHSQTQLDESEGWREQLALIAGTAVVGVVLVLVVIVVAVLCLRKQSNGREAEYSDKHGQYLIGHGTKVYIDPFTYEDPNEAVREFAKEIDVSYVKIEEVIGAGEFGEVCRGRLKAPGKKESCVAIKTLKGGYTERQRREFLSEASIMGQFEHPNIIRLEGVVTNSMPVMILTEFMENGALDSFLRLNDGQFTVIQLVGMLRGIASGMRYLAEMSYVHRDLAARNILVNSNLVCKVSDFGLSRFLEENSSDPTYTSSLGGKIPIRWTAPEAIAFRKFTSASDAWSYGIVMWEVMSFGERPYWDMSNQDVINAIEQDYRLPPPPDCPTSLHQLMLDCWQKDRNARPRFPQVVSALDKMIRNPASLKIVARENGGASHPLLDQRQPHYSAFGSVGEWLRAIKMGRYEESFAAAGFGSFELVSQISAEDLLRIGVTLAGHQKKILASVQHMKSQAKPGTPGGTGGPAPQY
As to conditions: at 0.1 µM.

Test [5] concerns the target T3, Ephrin type-B receptor 4 (Homo sapiens). As to conditions: at 1 µM.
Test [6] addresses Receptor tyrosine-protein kinase erbB-2 (Homo sapiens) (UniProt P04626). As to conditions: at 0.1 µM.
For test [7] the target is unchanged. As to conditions: at 1 µM.
Test [8] addresses Receptor tyrosine-protein kinase erbB-4 (Homo sapiens) (UniProt Q15303). As to conditions: at 0.1 µM.
Test [9] has the same target. As to conditions: at 1 µM.
The target in test [10] is Tyrosine-protein kinase Fer (Homo sapiens) (UniProt P16591). Particulars: at 0.1 µM.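 Note: reported figures are averaged percent inhibition of FER.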
Tyrosine-protein kinase Fer (Homo sapiens), sequence (P16591 whole entry, looked up): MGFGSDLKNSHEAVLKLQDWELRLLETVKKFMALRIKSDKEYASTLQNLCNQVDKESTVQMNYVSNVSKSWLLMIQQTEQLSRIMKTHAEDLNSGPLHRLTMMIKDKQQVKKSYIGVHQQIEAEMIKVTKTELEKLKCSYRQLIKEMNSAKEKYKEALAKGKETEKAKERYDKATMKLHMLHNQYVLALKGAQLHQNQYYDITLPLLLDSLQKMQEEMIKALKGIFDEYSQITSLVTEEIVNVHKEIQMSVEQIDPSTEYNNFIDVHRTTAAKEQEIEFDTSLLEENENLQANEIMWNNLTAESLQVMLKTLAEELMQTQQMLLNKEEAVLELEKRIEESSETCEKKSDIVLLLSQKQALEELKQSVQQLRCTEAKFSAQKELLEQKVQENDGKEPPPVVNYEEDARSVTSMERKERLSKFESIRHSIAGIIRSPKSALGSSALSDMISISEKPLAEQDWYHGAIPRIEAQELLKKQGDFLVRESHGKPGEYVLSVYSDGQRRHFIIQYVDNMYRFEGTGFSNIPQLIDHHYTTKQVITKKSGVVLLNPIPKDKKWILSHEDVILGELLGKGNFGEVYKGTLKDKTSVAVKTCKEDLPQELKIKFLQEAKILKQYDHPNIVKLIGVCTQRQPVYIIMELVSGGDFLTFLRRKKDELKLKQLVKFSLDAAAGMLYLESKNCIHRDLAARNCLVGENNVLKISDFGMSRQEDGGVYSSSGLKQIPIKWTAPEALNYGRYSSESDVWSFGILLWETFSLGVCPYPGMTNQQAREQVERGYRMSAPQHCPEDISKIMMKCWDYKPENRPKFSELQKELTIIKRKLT

Receptor tyrosine-protein kinase erbB-2 (Homo sapiens), sequence (P04626 whole entry): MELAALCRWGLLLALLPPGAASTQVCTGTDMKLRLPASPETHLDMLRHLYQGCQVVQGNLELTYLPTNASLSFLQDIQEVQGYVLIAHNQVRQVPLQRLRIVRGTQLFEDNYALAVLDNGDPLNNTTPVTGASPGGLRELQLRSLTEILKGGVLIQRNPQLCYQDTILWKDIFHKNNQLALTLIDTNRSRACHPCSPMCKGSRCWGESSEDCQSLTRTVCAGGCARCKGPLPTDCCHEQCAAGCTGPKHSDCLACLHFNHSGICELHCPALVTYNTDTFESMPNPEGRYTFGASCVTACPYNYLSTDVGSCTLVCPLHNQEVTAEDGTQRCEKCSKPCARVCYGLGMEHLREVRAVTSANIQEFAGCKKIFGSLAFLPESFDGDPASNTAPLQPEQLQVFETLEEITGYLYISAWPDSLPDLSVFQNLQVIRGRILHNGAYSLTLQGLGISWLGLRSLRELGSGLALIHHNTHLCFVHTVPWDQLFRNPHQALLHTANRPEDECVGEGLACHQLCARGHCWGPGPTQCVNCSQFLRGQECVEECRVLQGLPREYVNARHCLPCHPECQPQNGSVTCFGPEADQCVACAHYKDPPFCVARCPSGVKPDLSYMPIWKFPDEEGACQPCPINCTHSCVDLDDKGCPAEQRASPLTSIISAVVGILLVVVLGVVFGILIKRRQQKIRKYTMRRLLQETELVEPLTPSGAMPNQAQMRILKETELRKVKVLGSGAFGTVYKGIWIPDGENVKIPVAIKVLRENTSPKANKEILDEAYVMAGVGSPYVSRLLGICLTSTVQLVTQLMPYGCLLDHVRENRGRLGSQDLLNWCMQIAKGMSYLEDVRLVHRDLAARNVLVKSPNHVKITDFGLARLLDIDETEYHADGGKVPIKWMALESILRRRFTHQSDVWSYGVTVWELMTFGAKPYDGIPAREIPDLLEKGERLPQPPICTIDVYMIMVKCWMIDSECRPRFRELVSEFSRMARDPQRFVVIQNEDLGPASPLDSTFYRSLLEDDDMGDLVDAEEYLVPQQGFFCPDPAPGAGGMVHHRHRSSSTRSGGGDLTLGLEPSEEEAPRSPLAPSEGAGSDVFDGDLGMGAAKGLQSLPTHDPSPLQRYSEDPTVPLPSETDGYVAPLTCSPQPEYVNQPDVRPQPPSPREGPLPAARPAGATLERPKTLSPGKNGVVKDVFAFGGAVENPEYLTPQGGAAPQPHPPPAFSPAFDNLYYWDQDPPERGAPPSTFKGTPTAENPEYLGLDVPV
Receptor tyrosine-protein kinase erbB-4 (Homo sapiens), sequence (Q15303 whole entry): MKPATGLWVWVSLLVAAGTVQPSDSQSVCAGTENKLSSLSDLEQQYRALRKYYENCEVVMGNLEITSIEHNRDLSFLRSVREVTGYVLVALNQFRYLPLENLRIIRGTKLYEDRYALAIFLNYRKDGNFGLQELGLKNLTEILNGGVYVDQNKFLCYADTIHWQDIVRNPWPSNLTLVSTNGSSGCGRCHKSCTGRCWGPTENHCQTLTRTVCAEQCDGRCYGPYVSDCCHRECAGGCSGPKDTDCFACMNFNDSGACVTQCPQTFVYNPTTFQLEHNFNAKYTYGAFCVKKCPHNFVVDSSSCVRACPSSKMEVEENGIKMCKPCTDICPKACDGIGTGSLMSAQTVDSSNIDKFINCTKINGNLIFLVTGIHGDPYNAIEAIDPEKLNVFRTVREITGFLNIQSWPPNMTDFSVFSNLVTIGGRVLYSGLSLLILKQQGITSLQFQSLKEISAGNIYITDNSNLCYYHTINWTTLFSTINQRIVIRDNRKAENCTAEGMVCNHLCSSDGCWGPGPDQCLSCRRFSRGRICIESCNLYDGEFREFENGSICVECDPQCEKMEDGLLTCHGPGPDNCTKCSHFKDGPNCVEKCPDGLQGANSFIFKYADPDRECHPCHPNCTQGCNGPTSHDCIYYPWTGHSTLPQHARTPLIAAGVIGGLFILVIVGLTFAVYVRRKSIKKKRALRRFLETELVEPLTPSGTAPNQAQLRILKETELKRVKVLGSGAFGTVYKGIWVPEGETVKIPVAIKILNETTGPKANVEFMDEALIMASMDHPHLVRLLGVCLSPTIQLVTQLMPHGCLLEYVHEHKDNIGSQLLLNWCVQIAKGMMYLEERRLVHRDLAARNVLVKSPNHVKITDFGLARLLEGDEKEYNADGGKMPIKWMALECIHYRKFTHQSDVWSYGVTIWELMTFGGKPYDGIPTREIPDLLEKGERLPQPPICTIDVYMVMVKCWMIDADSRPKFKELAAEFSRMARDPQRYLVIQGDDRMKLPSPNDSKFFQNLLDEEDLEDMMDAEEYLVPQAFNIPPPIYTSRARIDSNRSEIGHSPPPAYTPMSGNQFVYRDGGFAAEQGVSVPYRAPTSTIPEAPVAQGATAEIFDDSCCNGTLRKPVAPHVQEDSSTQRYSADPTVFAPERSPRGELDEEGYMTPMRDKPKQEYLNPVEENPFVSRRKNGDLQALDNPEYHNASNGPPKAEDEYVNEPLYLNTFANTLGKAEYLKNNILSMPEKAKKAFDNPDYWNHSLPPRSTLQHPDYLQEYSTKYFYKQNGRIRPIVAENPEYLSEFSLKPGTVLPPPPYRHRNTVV

As for `COc1cc2ncn(-c3cc(OCc4ccccc4C(F)(F)F)c(C(N)=O)s3)c2cc1OC`, the inhibition in test [1] is 17.3%; in [2], 1.32%; in test [3], 0.77%; in [4], 0.05%; in test [5] it was 1.61%; in test [6], 3.56%. The inhibition in test [7] came to 4.42%; in test [8], 3.59%; in test [9], 11.8%; in test [10] it was 3.4%.
In the case of `CNC(=O)c1cncc(/C=C/c2c(Cl)cccc2Cl)c1`, the inhibition in test [1] was 29.2%; in test [2], -2.12%; in [3], 2.92%; in test [4], 2.4%; in [5], 74.1%; in test [6], 3.2%. The inhibition in test [7] was 3.13%; in test [8] it was -0.22%; in [9] it was 8.83%; in [10], 0.6%.
On to `CCn1c(-c2nonc2N)nc2cncc(C(=O)N3CC[C@H](N)C3)c21`, for which the inhibition worked out at 6.1% in test [1]; 6.62% in [2]; 4.88% in test [3]; 6.15% in [4]; 2.54% in test [5]; 4.24% in [6]. The inhibition was 7.27% in test [7], 13.3% in test [8], 17.8% in [9] and 1.22% in [10].
With `CS(=O)(=O)CCNCc1ccc(-c2ccc3ncnc(Nc4ccc(OCc5ccccc5)c(Cl)c4)c3c2)o1`, the inhibition in test [1] was 11.5%; in test [2] it was -0.46%; in test [3] it was 2.9%; in test [4] it was 1.93%; in [5], 2.4%; in [6], 21.5%. For the same molecule, the inhibition is 69.5% in test [7], 59.8% in test [8], 88.1% in test [9] and 4.02% in test [10].
As for `COc1cc2ncn(-c3cc(O[C@@H](C)c4ccccc4Cl)c(C(N)=O)s3)c2cc1OC`, the inhibition was 14.1% in [1]; 3.27% in test [2]; 3.66% in test [3]; 1.67% in test [4]; 4.23% in test [5]; 0.23% in test [6]. For the same molecule, the inhibition in test [7] is 6.51%; in test [8], 6.3%; in [9], 14.2%; in test [10] it was 6.4%.
Consider `CCn1c(-c2nonc2N)nc2ccncc21`, for which the inhibition in test [2] was 2.91%; in test [3], -1.68%; in [4], -0.26%; in [5], 0.27%; in test [6] it was 0.8%; in test [7], -4.21%. In addition, the results for the inhibition in [8], in [9] and in test [10] were 7.5%, 9.71% and 2.5%, respectively.
Turning to `O=C1NC(=O)C(c2ccc(Cl)cc2)=C1Nc1ccc(Cl)c(C(=O)O)c1`, the inhibition in test [1] is 1.8%; in [2], -6.22%; in test [3], -1.9%; in test [4], -0.68%; in test [5], -1.57%; in test [6] it was -2.94%. Also, the inhibition was -3.13% in test [7], -7.86% in test [8], -9.87% in test [9] and 1.93% in [10].
With `COc1ccc(-c2coc3ncnc(N)c23)cc1`, the inhibition is 7.88% in test [1]; 6.18% in test [2]; 5.65% in test [3]; 2.3% in test [4]; 3.43% in test [5]; 0.31% in test [6]. The inhibition is -4.24% in [7], 9.06% in test [8], 15.5% in test [9] and 6.86% in test [10].
Take `Fc1cccc(COc2ccc(Nc3ncnc4cc(-c5ccc[nH]5)sc34)cc2Cl)c1`: the inhibition was 6.05% in test [1]; 0.75% in test [2]; -2.49% in test [3]; -1.44% in [4]; -2.14% in test [5]; 0.71% in [6]. Also, the inhibition in test [7] was found to be 15.2%; in [8], 36.5%; in test [9] it was 68.5%; in test [10], 1.94%.
With `NC(=O)c1cccc(Nc2nccc(Nc3cccc4[nH]ncc34)n2)c1`, the inhibition in [1] was 77.8%; in test [2], -3.41%; in [3] it was 4.33%; in [4] it was 22.2%; in test [5] it was 72.1%; in test [6], -4.62%. Besides, the inhibition is 2.08% in test [7], -6.41% in test [8], -1.88% in test [9] and 3.13% in test [10].
For `Fc1cccc(COc2ccc(Nc3ncnc4sc(-c5cccs5)cc34)cc2Cl)c1`, the inhibition in test [1] amounted to 2.33%; in [2] it was 0.38%; in [3] it was 2.19%; in test [4], 1.37%; in [5], 1.29%; in test [6], 1.07%. Further, the inhibition came to 3.46% in test [7], 5.25% in test [8], 31.8% in test [9] and 5.4% in [10].
For `CCn1c(-c2nonc2N)nc2c(N3CCCC3)nccc21`, the inhibition was -2.7% in [1]; -2.28% in test [2]; -3.63% in test [3]; -1.4% in [4]; -1.17% in test [5]; -5.46% in test [6]. Further, the inhibition in test [7] was -0.23%; in test [8], -3.28%; in [9], -2.19%; in test [10], 2.26%.
`CS(=O)(=O)CCNCc1nc(-c2ccc3ncnc(Nc4ccc(F)c(Cl)c4)c3c2)cs1`: the inhibition in [1] worked out at 22.5%; in test [2] it was 6.15%; in [3] it was 9.44%; in test [4], 1.4%; in test [5], 8.6%; in [6] it was 7.41%. In addition, the inhibition in test [7] came to 34.5%; in [8], 46.6%; in test [9] it was 83.1%; in test [10], 1.44%.
For `COc1cc2ncn(-c3cc(OCc4ccccc4Cl)c(C(N)=O)s3)c2cc1OC`, the inhibition in test [1] is 7.08%; in [2] it was 2.15%; in [3], 1.6%; in test [4], 0.55%; in [5], 3.38%; in test [6] it was -1%. Also, the inhibition is 2.47% in test [7], -1.93% in [8], 9.17% in [9] and 2.47% in [10].
With `COc1ccc(-c2nn3ncccc3c2-c2ccnc(Nc3ccc(Cl)c(C(F)(F)F)c3)n2)cc1`, the inhibition in [1] is 10%; in test [2], 3.56%; in test [3] it was 4.88%; in test [4], 3.3%; in [5], -0.34%; in test [6] it was 3.66%. Moreover, the inhibition is 7.66% in [7], 16% in test [8], 51.5% in test [9] and 1.3% in [10].

As usually defined, the inhibition is the change of the read-out against control, counted positive when it falls.

The values above are taken from ChEMBL document CHEMBL1961873, “Compounds: GSK PKIS; Assays: Nanosyn kinase panel” (2012).
